The values below come from PubChem BioAssay (EPA / NIEHS).

Inconclusive results are not listed. The source made the active and inactive calls. Rule for the calls: active = hit-call score of the fitted dose curve at least 0.9, where 1 is the maximum; inconclusive = response in the unintended direction; inactive = score below 0.9.

The assay can be described thus: ATG_XTT_Cytotoxicity: Cytotoxicity Assessment in the Attagene TRANS-FACTORIAL HepG2 Assay (AID 2283584). On the procedure:
ATG_XTT_Cytotoxicity is a cell-based, single-readout assay that uses HepG2, a human liver cell line, with measurements taken at 24 hours after chemical dosing in a 24-well plate.ATG_XTT_Cytotoxicity is one of one assay component(s) measured or calculated from the ATG_XTT_Cytotoxicity assay. It is designed to make measurements of cell number, a form of viability reporter, as detected with […] signals by XTT cytotoxicity assay technology.Data from the assay component ATG_XTT_Cytotoxicity was analyzed into 1 assay endpoint. This assay endpoint, ATG_XTT_Cytotoxicity, was analyzed in the positive analysis fitting direction relative to DMSO as the negative control and baseline of activity. Using a type of viability reporter, loss-of-signal activity can be used to understand changes in the viability. Furthermore, this assay endpoint can be referred to as a primary readout, because the performed assay has only produced 1 assay endpoint. To generalize the intended target to other relatable targets, this assay endpoint is annotated to the cell cycle intended target family, where the subfamily is cytotoxicity.
Human liver HepG2 cells are transiently transfected with multiple reporter transcription units (MRTUs) in 6-well plates using FuGene 6 reagent (Roche; 3 ml FuGene/1 mg DNA). The MRTU constructs are regulated by a cis-regulating element (promoter). […] A major difference between the CIS and TRANS system is that in CIS activities of endogenous TFs are measured, whereas the TRANS assay evaluates changes in activities of exogenous, chimeric NR-Gal4 proteins. […] At the end of 24 hour incubation, total RNA was isolated using TriZol reagent (Invitrogen). The isolated RNA is then reverse-transcribed using oligo(dT) primer and Mo-MLV reverse transcriptase (Invitrogen) with DNAse I (Ambion) treatment for 30 min. The one-tenth of the produced cDNA was amplified by PCR using Taq DNA polymerase (Invitrogen) and two reporter sequence-specific primers. The PCR products were fluorescently labeled by primer extension with 6-arboxyfluorescein (6-FAM) 5'-labeled reporter sequence-specific primer (2 min at 95 C, 20 s at 68 C and 10 min at 72 C) and these products were digested with 5U of HpaI (New England Biolabs) for 2h at 37 C. The fragments were purified using Qiaquick PCR columns (Qiagen), analyzed on an ABI 3130xL genetic analyzer (Applied Biosystems) with peak positions identified by using a set of X-rhodamine (ROX)-labeled MapMarker1000 molecular weight standards (BioVentures). The raw capillary electrophoresis data was processed using Attagraph software (Attagene).
`O=C(Cl)c1cc(C(=O)Cl)cc(C(=O)Cl)c1`: the compound was classed as inactive. On to `O=S(=O)(O)c1ccc2cc(O)c(S(=O)(=O)O)cc2c1`, for which the compound was called inactive. Take `Nc1ccc(N)c(Cl)c1`: the result was inactive. For `CCOC(=O)NNc1nncc2ccccc12`, the compound was called inactive.

Regarding `CC(=O)Nc1nnc(S(N)(=O)=O)s1`, the call was inactive. To `C=CC(C)(CCC=C(C)C)OC(=O)C(C)C` (stereo not given) belongs “inactive”; to `Cc1ccc(C(C)(C)C)cc1`, “inactive”. For `COC=O` the value was “inactive”; for `CCCCCCCCCCCCCOP(=O)(O)O`, “inactive”. For `CCN(CCC#N)c1ccc(N=Nc2c(Cl)cc([N+](=O)[O-])cc2Cl)cc1`, the result was inactive. With `COc1ccc(-c2coc3cc(O)ccc3c2=O)cc1`, the compound was classed as inactive. Regarding `CC1(C)[C@H]2CC[C@]1(C)C(=O)C2`, the result was inactive. Turning to `CCCCCCCOC(=O)CCC`, the compound was classed as inactive. Regarding `COC(=O)c1sccc1S(N)(=O)=O`, the compound was called inactive. Turning to `CC(=O)Oc1ccc(C)cc1`, the outcome was inactive.

Take `COc1ccc(NC(C)=O)cc1N`: the compound was called inactive. With `O=S(=O)(O)CC(O)CCl` (stereo not given), the outcome was inactive. As to `CC1(C)O[C@@H]2C[C@H]3[C@@H]4C[C@H](F)C5=CC(=O)CC[C@]5(C)[C@H]4[C@@H](O)C[C@]3(C)[C@]2(C(=O)CO)O1`, the compound was called inactive.

`N#CCc1ccc(Cl)cc1Cl`: the outcome was inactive.

Take `CC(C)=CCC/C(C)=C\C#N`: the call was inactive. Consider `CC(=O)CC(N)=O`, for which the call was inactive. Turning to `CCCCCC/C=C/C=O`, the compound was called inactive.

As to `CC1OC1C1CCC2(C)OC2C1` (stereo not given), the result was inactive. As for `O=C1CCCCCCCCCCC(=O)OCCO1`, the result was inactive.

Turning to `CCCCCCCCc1ccc(Nc2ccc(CCCCCCCC)cc2)cc1`, the compound was called inactive. With `COCC(C)N` (stereo not given), the call was inactive. For `CC(=O)Nc1ccc2c(c1)Cc1cc(NC(C)=O)ccc1-2` the value was “inactive”; for `O=C(O)C(c1ccc(Cl)cc1)c1ccc(Cl)cc1`, “inactive”; for `OC1CCCCCCCCCCC1`, “inactive”. For `CCOC(=O)CC` the value was “inactive”; for `C=C(C)C(=O)OCCOc1ccccc1`, “inactive”. For `O=C1CCCN1CCO`, the compound was called inactive. As to `O=CN1CCCCC1`, the call was inactive. In the case of `CCOC(=O)[C@H](C)O`, the outcome was inactive. With `Cc1cccc(N)n1`, the outcome was inactive. As for `O=C1C=CC(=O)O1`, the result was inactive. `Nc1ccc(-c2ccc(F)cc2)cc1`: the compound was classed as inactive. In the case of `O=C(C=Cc1ccccc1)OCc1ccccc1`, the compound was classed as inactive.

Turning to `CC(=O)c1ccc[nH]1`, the outcome was inactive. For `CCCCCCCCCCc1ccccc1` the value was “inactive”.
